From PubChem BioAssay (EPA / NIEHS)
Calls of active or inactive are those of the source. Rule for the calls: active = hit-call score of the fitted dose curve at least 0.9, where 1 is the maximum; inactive = score below 0.9.

Legend:
[1] = ATG_GLI_CIS: Attagene CIS-FACTORIAL HepG2 Assay for human Zinc Finger Protein GLI1 (AID 2282945); settings: HepG2, Attagene cis-factorial reporter mRNA, GLI element; actives raise or lower the signal
Summary of the method: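 Bidirectional curve fits relative to DMSO, using reporter mRNA levels from RT-PCR plus capillary electrophoresis. Cells were HepG2 transiently carrying cis-regulated reporter constructs, harvested 24 h after dosing.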

[2] = ATG_GRE_CIS: Attagene CIS-FACTORIAL HepG2 Assay for human Glucocorticoid Response Elements (GRE) (AID 2282947); settings: HepG2 GRE cis-reporter, Attagene multiplex mRNA; actives raise or lower the signal
Summary of the method: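 Multiplexed cis-reporter mRNA induction, HepG2, 24 h post-dose. RT-PCR, FAM-labelled, HpaI-digested amplicons by CE. Bidirectional fit vs DMSO.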

[3] = ATG_ISRE_CIS: Attagene CIS-FACTORIAL HepG2 Assay for human Interferon Regulatory Factor 1 (IRF1) binding to an Interferon-Stimulated Response Element (ISRE) (AID 2282948); settings: HepG2 ISRE cis-reporter (Attagene), mRNA transcription readout; actives raise or lower the signal
Summary of the method: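 Read-out: fluorescent RT-PCR products resolved by capillary electrophoresis, reporting endogenous transcription factor activity via ISRE-driven reporter mRNA in transfected HepG2 cells dosed for 24 h; gain or loss fitted relative to DMSO.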

[4] = ATG_M_32_CIS: Attagene CIS-FACTORIAL HepG2 Assay for M32 Transcription Factor (Internal Marker) (AID 2282949); settings: HepG2 Attagene cis-factorial M32 reporter, mRNA; actives raise or lower the signal;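 note: background control marker of the multiplexed CIS panel rather than a real target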
Summary of the method: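 Using DMSO as baseline, bidirectional curve fits were applied to reporter mRNA signals. These came from transiently transfected HepG2 cells exposed for 24 h, with RNA analysed by RT-PCR, FAM primer extension, HpaI digestion and CE.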

[5] = ATG_M_06_CIS: Attagene CIS-FACTORIAL HepG2 Assay for M06 Transcription Factor (Internal Marker) (AID 2282950); settings: HepG2 Attagene CIS-FACTORIAL M06 internal marker reporter; actives raise or lower the signal
Summary of the method: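 HepG2 cells transiently transfected with cis-regulated multiple reporter transcription units were exposed to chemical for 24 h; reporter mRNA was quantified by RT-PCR, 6-FAM primer labelling, HpaI digestion and capillary electrophoresis, fitted bidirectionally against DMSO.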

[6] = target: Hypoxia-inducible factor 1-alpha (Homo sapiens) (UniProt Q16665); assay: ATG_HIF1a_CIS: Attagene CIS-FACTORIAL HepG2 Assay for human Hypoxia Inducible Factor 1 (HIF1A) (AID 2282951); settings: HepG2 Attagene cis-factorial HIF1a reporter transcription; actives raise or lower the signal
Summary of the method: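 Fluorescence intensity of capillary-separated, 6-FAM-labelled reporter amplicons gives mRNA induction in HepG2 cells carrying transfected cis-promoter reporter units; cells exposed 24 h, responses fitted up or down from DMSO.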

[7] = target: Hepatocyte nuclear factor 6 (Homo sapiens) (UniProt Q9UBC0); assay: ATG_HNF6_CIS: Attagene CIS-FACTORIAL HepG2 Assay for human Hepatocyte Nuclear Factor 6 (HNF6) (AID 2282952); settings: HepG2 Attagene cis-factorial HNF6 reporter transcription; actives raise or lower the signal
Summary of the method: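 Endogenous transcription factor activity in human HepG2 liver cells was captured through cis-regulated reporter constructs. After 24 h treatment, reporter mRNA was measured by RT-PCR with capillary electrophoresis, and activity was fitted in both directions relative to DMSO.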

[8] = target: Heat shock factor protein 1 (Homo sapiens) (UniProt Q00613); assay: ATG_HSE_CIS: Attagene CIS-FACTORIAL HepG2 Assay for human Heat Shock Transcription Factor 1 (HSE) (AID 2282953); settings: HepG2 HSE cis-reporter, Attagene RNA transcription; actives raise or lower the signal
Summary of the method: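 HepG2 cells transiently transfected with multiple reporter transcription units under cis-regulatory promoter control, measuring endogenous transcription factor activity. After 24 h chemical exposure, reporter mRNA quantified by RT-PCR, fluorescent labelling, HpaI digestion and capillary electrophoresis; bidirectional fit versus DMSO.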

[9] = ATG_MRE_CIS: Attagene CIS-FACTORIAL HepG2 Assay for human Metal Responsive Element (MRE) (AID 2282954); settings: HepG2 MRE cis-reporter transcription, Attagene multiplex; actives raise or lower the signal
Summary of the method: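 Multiplexed cis-reporter assay in human HepG2 liver cells, 24 h incubation with test chemical. Reporter transcripts measured by RT-PCR and capillary electrophoresis; values from bidirectional curve fitting versus DMSO.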

[10] = target: Bile acid receptor (Homo sapiens) (UniProt Q96RI1); assay: ATG_IR1_CIS: Attagene CIS-FACTORIAL HepG2 Assay for human Nuclear Receptor Subfamily 1 Group H Member 4 (NR1H4), IR1 submotif (AID 2282946); settings: IR1 reporter transcription, actives raise or lower the signal
Summary of the method: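 HepG2 cells transiently transfected with multiplexed cis-element reporter units read endogenous transcription factor activity. After 24 h compound exposure, reporter mRNA was quantified by RT-PCR, fluorescent labelling, HpaI digestion and capillary electrophoresis; bidirectional fitting versus DMSO baseline.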

Measured: AC50

Sequence of Bile acid receptor (Homo sapiens) (Q96RI1 whole entry, looked up): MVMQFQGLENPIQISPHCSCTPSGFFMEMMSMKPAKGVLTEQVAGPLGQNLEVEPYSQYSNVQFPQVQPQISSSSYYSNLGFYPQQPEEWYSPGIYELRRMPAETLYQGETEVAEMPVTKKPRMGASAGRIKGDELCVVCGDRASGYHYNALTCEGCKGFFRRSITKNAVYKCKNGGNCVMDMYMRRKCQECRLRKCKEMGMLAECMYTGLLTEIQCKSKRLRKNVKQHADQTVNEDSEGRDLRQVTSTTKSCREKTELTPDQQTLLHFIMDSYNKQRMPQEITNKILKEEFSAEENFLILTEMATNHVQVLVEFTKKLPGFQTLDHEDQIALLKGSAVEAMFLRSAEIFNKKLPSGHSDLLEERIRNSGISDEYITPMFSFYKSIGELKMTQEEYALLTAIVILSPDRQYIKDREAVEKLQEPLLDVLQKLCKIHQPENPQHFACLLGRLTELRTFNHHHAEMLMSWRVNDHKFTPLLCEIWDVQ
Sequence of Hepatocyte nuclear factor 6 (Homo sapiens) (Q9UBC0 whole entry, looked up): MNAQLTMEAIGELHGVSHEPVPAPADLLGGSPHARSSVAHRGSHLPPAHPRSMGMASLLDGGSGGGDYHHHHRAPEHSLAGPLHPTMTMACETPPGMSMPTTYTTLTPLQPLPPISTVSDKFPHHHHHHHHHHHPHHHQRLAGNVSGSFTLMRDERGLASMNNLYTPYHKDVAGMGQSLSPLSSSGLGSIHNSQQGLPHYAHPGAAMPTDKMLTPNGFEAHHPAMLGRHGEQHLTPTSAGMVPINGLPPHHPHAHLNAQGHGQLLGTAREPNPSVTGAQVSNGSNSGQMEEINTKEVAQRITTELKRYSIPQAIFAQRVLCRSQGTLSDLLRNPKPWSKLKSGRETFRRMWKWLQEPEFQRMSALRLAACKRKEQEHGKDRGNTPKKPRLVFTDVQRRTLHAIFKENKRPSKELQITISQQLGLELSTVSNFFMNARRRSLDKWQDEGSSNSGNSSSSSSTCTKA
Sequence of Heat shock factor protein 1 (Homo sapiens) (Q00613 whole entry, looked up): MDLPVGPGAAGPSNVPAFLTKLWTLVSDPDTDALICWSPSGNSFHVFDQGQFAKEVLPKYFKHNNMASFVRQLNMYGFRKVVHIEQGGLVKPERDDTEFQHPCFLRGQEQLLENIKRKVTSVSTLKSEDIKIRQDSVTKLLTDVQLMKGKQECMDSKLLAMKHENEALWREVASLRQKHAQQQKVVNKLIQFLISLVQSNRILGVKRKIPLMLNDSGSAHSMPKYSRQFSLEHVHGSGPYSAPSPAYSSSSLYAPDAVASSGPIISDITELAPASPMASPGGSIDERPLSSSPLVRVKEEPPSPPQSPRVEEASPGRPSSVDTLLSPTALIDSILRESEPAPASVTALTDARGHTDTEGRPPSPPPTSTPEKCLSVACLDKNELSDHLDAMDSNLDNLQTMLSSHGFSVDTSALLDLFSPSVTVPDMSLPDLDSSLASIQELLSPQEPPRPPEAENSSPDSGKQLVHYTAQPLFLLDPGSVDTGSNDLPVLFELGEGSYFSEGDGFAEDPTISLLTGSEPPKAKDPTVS
Sequence of Hypoxia-inducible factor 1-alpha (Homo sapiens) (Q16665 whole entry, looked up): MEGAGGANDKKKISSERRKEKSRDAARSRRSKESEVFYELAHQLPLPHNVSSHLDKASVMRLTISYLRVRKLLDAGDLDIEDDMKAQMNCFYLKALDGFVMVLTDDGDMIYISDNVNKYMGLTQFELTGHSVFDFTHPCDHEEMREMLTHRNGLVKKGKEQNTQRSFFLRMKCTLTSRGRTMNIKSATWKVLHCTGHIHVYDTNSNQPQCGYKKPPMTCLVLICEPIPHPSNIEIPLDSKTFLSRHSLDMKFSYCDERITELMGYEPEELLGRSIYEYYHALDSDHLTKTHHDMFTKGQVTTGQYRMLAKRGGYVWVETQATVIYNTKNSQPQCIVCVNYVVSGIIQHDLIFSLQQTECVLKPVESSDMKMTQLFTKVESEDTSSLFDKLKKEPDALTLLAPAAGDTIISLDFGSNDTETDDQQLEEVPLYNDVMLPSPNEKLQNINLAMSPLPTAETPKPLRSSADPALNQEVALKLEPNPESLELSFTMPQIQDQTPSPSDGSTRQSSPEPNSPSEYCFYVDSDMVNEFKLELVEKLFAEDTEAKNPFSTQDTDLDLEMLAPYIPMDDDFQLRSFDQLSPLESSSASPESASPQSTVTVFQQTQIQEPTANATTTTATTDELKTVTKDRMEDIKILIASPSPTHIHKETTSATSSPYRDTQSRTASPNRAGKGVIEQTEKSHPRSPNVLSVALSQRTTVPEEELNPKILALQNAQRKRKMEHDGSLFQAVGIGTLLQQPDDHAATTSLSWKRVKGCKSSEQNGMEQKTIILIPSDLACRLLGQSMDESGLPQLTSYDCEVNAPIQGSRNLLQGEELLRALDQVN

CC(C)OC(=O)c1ccccc1
not listed: [10]
inactive: all other assays above

CCCCOC(=O)C(C)CC (stereo not drawn)
not listed: [10]
inactive: all other assays above

COc1cc(O)c(C(=O)c2ccccc2)cc1S(=O)(=O)O
not listed: [2]
inactive: all other assays above

CC1(C)CC(O)CC(C)(C)N1[O]
active: [10] 27.7 µM
not listed: [2] | [4]
inactive: all other assays above

O=c1c(O)c(-c2ccc(O)cc2O)oc2cc(O)cc(O)c12
not listed: [2] | [3] | [6]
inactive: all other assays above

CCCCOCCOC(=O)COc1ccc(Cl)cc1Cl
not listed: [10]
inactive: all other assays above

CCCCCCCCCCCCc1ccc(O)cc1
not listed: [2] | [6]
inactive: all other assays above

CCOC(=O)C1=NN(c2ccc(Cl)cc2Cl)C(C)(C(=O)OCC)C1 (stereo not drawn)
active: [8] 137 µM | [9] 66.8 µM
not listed: [2] | [6]
inactive: all other assays above

CCCCOCCOCCOC(C)=O
not listed: [10]
inactive: all other assays above

CC1CCC(C(C)(C)S)C(=O)C1 (stereo not drawn)
not listed: [2]
inactive: all other assays above

C=CC(C)(CCC=C(C)C)OC(=O)C=Cc1ccccc1 (stereo not drawn)
not listed: [2]
inactive: all other assays above

CCCCCOC(=O)CCCCC
not listed: [10]
inactive: all other assays above

C=C(C)OC(C)=O
not listed: [10]
inactive: all other assays above

CC(C)c1ccc2ncccc2c1
not listed: [2] | [6]
inactive: all other assays above

CCOC(=O)[C@H](O)[C@@H](O)C(=O)OCC
not listed: [2] | [4]
inactive: all other assays above

Nc1ccc(Cl)c(N)c1
not listed: [2] | [3] | [6]
inactive: all other assays above

CCNc1nc(NC(C)(C)C)nc(OC)n1
not listed: [2] | [6]
inactive: all other assays above

CC1OC(=O)C(C)OC1=O (stereo not drawn)
active: [6] 26.6 µM
not listed: [2] | [4]
inactive: all other assays above

Cc1ccc(C)c(OCCCC(C)(C)C(=O)O)c1
not listed: [2] | [6]
inactive: all other assays above

CN(C)Cc1cc(CN(C)C)c(O)c(CN(C)C)c1
not listed: [2] | [3]
inactive: all other assays above

COC(=O)C=Cc1ccccc1
not listed: [10]
inactive: all other assays above

CCCCC(CC)COS(=O)(=O)O (stereo not drawn)
not listed: [2] | [3]
inactive: all other assays above

CC1C(C)(C)C2=C(C(=O)CCC2)C1(C)C (stereo not drawn)
not listed: [10]
inactive: all other assays above

CC(CCC(=O)O)(c1ccc(O)cc1)c1ccc(O)cc1
not listed: [2] | [6]
inactive: all other assays above

C/C=C/C=C/CCCCCCCO
active: [1] 168 µM | [10] 172 µM | [8] 168 µM | [9] 121 µM
inactive: [4] | [5] | [6] | [7]

CC(C)(CO)C(O)C(=O)NCCCO (stereo not drawn)
not listed: [2] | [6]
inactive: all other assays above

CC(CC(C)C)=NO
not listed: [10]
inactive: all other assays above

CCOC(=O)c1ccccc1C
not listed: [2] | [4] | [6]
inactive: all other assays above

CC(C)(C)N
not listed: [10]
inactive: all other assays above

Cc1cccc(C(C)(C)C)c1O
not listed: [10]
inactive: all other assays above

CC(C)CO
not listed: [10]
inactive: all other assays above

Nc1ccnc(=O)[nH]1
not listed: [10]
inactive: all other assays above

CC1=NN(c2ccc(S(=O)(=O)O)cc2)C(=O)C1N=Nc1ccccc1 (stereo not drawn)
not listed: [10]
inactive: all other assays above

CCCc1ccc(O)c(OC)c1
not listed: [10]
inactive: all other assays above

O=C(O)CCCC(=O)O
not listed: [10]
inactive: all other assays above

CCCCCC[C@@H](O)C/C=C\CCCCCCCC(=O)OCC(O)CO (stereo partly drawn)
active: [1] 143 µM | [2] 149 µM | [4] 160 µM | [6] 67.2 µM | [8] 184 µM | [9] 144 µM
inactive: [3] | [5] | [7]

C=CCOC(=O)c1ccc(C(=O)OCC=C)c(C(=O)OCC=C)c1
not listed: [10]
inactive: all other assays above

O=C1CCCCCCCCCCCN1
not listed: [10]
inactive: all other assays above

Nc1cccc(N)n1
not listed: [10]
inactive: all other assays above

O=C(O)CC(C(=O)O)S(=O)(=O)O (stereo not drawn)
not listed: [10]
inactive: all other assays above

CO[Si](C)(C)OC
not listed: [10]
inactive: all other assays above

CCCCCCCCCCCC(=O)OCC
not listed: [10]
inactive: all other assays above

CCCCCCO
not listed: [10]
inactive: all other assays above

CC1CC(=O)CC(C)(C)C1 (stereo not drawn)
not listed: [10]
inactive: all other assays above

OCCCc1ccccc1
not listed: [10]
inactive: all other assays above

CCCCC1CCC(=O)O1 (stereo not drawn)
not listed: [10]
inactive: all other assays above

CCCSSCCC
not listed: [10]
inactive: all other assays above

O=C(Oc1ccccc1)c1ccccc1C(=O)Oc1ccccc1
not listed: [10]
inactive: all other assays above

CCCCC(CC)COC(=O)/C=C/c1ccc(OC)cc1 (stereo not drawn)
not listed: [10]
inactive: all other assays above

CC=C(C)C=CC=C(C)C
not listed: [10]
inactive: all other assays above

C=CCCCCCCCCC=O
not listed: [10]
inactive: all other assays above

CC(C)C(=O)OCCOc1ccccc1
not listed: [10]
inactive: all other assays above

COC(=O)c1ccc(C(=O)OC)c(C(=O)OC)c1
not listed: [10]
inactive: all other assays above

CC(C)CCOCc1ccccc1
not listed: [10]
inactive: all other assays above

C=C[C@@]1(C)CC(=O)[C@]2(O)[C@@]3(C)[C@@H](O)CCC(C)(C)[C@@H]3[C@H](O)[C@H](OC(C)=O)[C@@]2(C)O1
not listed: [10]
inactive: all other assays above

Oc1ccccc1Cc1ccccc1O
active: [3] 149 µM | [6] 134 µM | [9] 124 µM
not listed: [10]
inactive: all other assays above

CCOC(=O)c1ccc(C)cc1
not listed: [10]
inactive: all other assays above

CC(=O)CCC=C(C)C
not listed: [10]
inactive: all other assays above
